Only some compounds are listed: those with a hit (about 3.2% of all), similar ones and a draw of the others.
Tau ThT inhib: qHTS for Inhibitors of Tau Fibril Formation, Thioflavin T Binding; Microtubule-associated protein tau (Homo sapiens), P10636; recombinant tau K18 P301L, heparin-induced fibrillization, ThT fluorescence; Potency, µM (top dose mostly 57.4 µM), usual class: inhibitors; 270,000 compounds, 2.1% hits; further: nearly all actives have a fitted effect of over 55% in size
Target sequence (P10636 561-689 P618L limits assumed): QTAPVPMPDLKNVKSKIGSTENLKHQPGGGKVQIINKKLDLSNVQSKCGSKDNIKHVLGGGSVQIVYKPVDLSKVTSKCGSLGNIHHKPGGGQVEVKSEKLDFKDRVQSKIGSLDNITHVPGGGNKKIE
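Heparin-induced (20 uM) aggregation of recombinant human K18 P301L tau, 15 uM unlabeled with 0.24 uM labeled, pH 7 acetate buffer, 6 hr at 37 C with compound. Fibrils quantified by 30 uM ThT fluorescence after 1 hr ambient incubation.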
Tau fluor counter: Counterscreen qHTS for Inhibitors of Tau Fibril Formation, Fluorescence Polarization. tau K18 P301L Alexa594 fluorescence, heparin fibrillization. Potency, µM (highest dose often 57.7 µM). 280,000 compounds, 0.93% hits; further: nearly all actives have a fitted effect of over 55% in size
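Human tau K18 P301L (15 uM unlabeled, 0.24 uM Alexa 594-labeled) in 100 mM sodium acetate pH 7 with 20 uM heparin, 6 hr at 37 C. ThT 30 uM added, 1 hr ambient; Alexa 594 FP and total fluorescence read at 555/632 nm.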
Tau FP inhib: qHTS for Inhibitors of Tau Fibril Formation, Fluorescence Polarization; Microtubule-associated protein tau (Homo sapiens), P10636; K18 P301L tau heparin fibrillization, Alexa594 FP, 6 h; Potency, µM (titrated, usually from 57.7 µM), usual class: inhibitors; 280,000 compounds, 0.39% hits; AID 1468, 2008; further: nearly all actives have a fitted effect of over 55% in size
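Human tau K18 […] P301L fragment, 15 uM unlabeled plus 0.24 uM Alexa 594-labeled tau (final), with compound and 20 uM heparin in 100 mM sodium acetate pH 7; 6 hr at 37 C, then Alexa 594 FP read.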
TRb SRC2 PPI: qHTS for Inhibitors of the Interaction of Thyroid Hormone Receptor and Steroid Receptor Coregulator 2; Thyroid hormone receptor beta (Homo sapiens), P10828; TRbeta-SRC2 peptide binding, fluorescence polarization; receptor liganded with 1 µM T3; Potency, µM (highest dose often 106 µM), hits mostly inhibitors; 280,000 compounds, 0.065% hits; AID 1469, 2008; further: nearly all actives have a fitted effect of over 50% in size
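Human TRb ligand-binding domain (0.6 uM) is mixed with 20 nM Texas Red SRC2 peptide and 1 uM T3; after compound addition and 5 hr at ambient temperature, polarization is measured and normalized to unbound and bound controls.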
GoLoco inh red: qHTS Assay for Inhibitors of RGS12 GoLoco Motif Activity (Red Fluorophore); Gai1:RGS12 GoLoco peptide FP, rhodamine, 10 min; 230,000 compounds, 0.44% hits; Potency, µM (titrated, usually from 61.6 µM), usual class: inhibitors; Guanine nucleotide-binding protein G(i) subunit alpha-1 (Homo sapiens), P63096; active means well fitted inhibition curve with a large enough effect, not every such curve was filed as active; inactive means no such curve, though single readings can be large or run the other way; further: nearly all actives have a fitted effect of over 30% in size
Target sequence (P63096 whole entry, looked up): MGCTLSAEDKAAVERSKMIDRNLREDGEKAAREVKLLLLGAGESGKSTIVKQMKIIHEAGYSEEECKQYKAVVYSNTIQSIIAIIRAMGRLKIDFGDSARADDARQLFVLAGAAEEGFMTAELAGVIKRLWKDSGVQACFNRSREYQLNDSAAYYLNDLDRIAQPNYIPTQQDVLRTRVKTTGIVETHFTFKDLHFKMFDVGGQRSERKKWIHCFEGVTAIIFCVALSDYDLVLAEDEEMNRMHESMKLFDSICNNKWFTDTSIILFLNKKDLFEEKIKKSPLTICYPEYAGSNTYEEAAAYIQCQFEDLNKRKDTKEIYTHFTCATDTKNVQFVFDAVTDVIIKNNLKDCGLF
TexasRed fluor: Total Fluorescence Counterscreen for Inhibitors of the Interaction of Thyroid Hormone Receptor and Steroid Receptor Coregulator 2; TRb/SRC2 Texas Red total fluorescence interference; Potency, µM (doses to about 106 µM); 280,000 compounds, 0.29% hits; AID 1479, 2009; active means well fitted curve in either direction with a large enough effect; inconclusive means small, poorly fitted or top-dose-only effect
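Human TRb ligand-binding domain at 0.6 uM with 20 nM Texas Red SRC2 peptide in Tris buffer containing 1 uM T3 and 5% DMSO, incubated with compound 5 h at ambient temperature. Total fluorescence (555/632 nm) calculated as parallel + 2 × perpendicular.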
Hits are given with their value; n = inactive; u = inconclusive; x = no result given; [ ] = another dose, or the depositor's remark. Unless noted, the call rests on the fitted dose curve; in most records, active means well fitted curve in the direction sought with a large enough effect; inconclusive means small, poorly fitted or top-dose-only effect, or another doubt; inactive means no such curve, though single readings can be large; an effect the other way counts as inactive or inconclusive.

SMILES | Tau ThT inhib | Tau fluor counter | Tau FP inhib | TRb SRC2 PPI | GoLoco inh red | TexasRed fluor
O=C1C(NS(=O)(=O)c2cccs2)=C(N2CCOCC2)C(=O)c2ccccc21 | 16µM | u | u | n | n | n
CN(C)S(=O)(=O)c1ccc(C(=O)NCCSc2c(-c3ccc(Cl)cc3)[nH]c3ccccc23)cc1 | n | 14µM[quencher] | n | n | x | n
COc1cccc(COCCN2CCN(S(=O)(=O)c3ccccc3)CCC2=O)c1 | x | x | x | n | x | n
Cc1cccc(NC(=O)Cn2c(O)c(N=NC(=O)c3ccccc3O)c3ccccc32)c1 | 16µM | u | n | n | n | n
Cc1ccc(S(=O)(=O)N(C)c2cccc3cccnc23)cc1 | x | x | x | n | x | n
COc1nc(Cl)nc(Cl)c1Cl (tested in a mixture with another compound) | x | x | x | x | n[14.2 µM] | x
Oc1ccccc1NCC(O)Cn1ccc2ccccc21 (stereo unspecified) | 14µM | 20µM[quencher] | n | n | x | n
CCOc1ccc(NCC(=O)N/N=C/C=C/c2ccccc2)cc1 | 11.2µM | u | n | n | n | n
CC(=O)c1ccc(-c2ccc(C3C4C=CCCC4(C)C(=O)N3Cc3ccccc3)c(F)c2)cc1 (stereo unspecified) | x | x | x | n | x | n
CCN(C(=O)CSc1nc(-c2ccc(C(C)C)cc2)no1)c1cccc(C)c1 | u | n | n | n | x | n
CC1=NN(c2nc(-c3ccc(C)cc3)cs2)C(=O)C1N=Nc1cccc(C)c1 (stereo unspecified) | 2µM | n | u | n | n | n
CCCC[C@@H](C=O)NC(=O)[C@H](CC(C)C)NC(=O)OCc1ccccc1 | u | n | n | n | n | n
Cc1ccc(C)c(Nc2cc(C(=O)NCCCN(C)C3CCCCC3)c3ccccc3n2)c1 | u | u | n | n | x | n
Cc1nc2cnc(N(C)C)nc2n(C[C@H]2CCCO2)c1=O | x | x | x | x | n | x
CCOC(=O)c1sc2ncc([N+](=O)[O-])cc2c1N | 7.9µM | n | n | n | n | n
O=C=Nc1ccc(Cc2ccc(N=C=O)cc2)cc1 | x | x | x | n | n | n
Cc1cc(C)n2nc(CC#N)c(C#N)c2n1 | n | n | n | n | n | n
CNc1cccccc1=S | 13µM | n | u | n | n | n
OCc1ccc(-c2ccc(-c3ccc(CO)s3)o2)s1 | u | u | n | n | n | n
Cc1ccccc1OCCNc1cc(N2CCNCC2)ccc1[N+](=O)[O-] | 16µM | u | u | n | n | n
CCOc1ccccc1N1CCN(C2=C(NS(=O)(=O)c3cccs3)C(=O)c3ccccc3C2=O)CC1 | 8.9µM | 13µM[quencher] | u | n | n | n
CCOc1ccc2[nH]c(=O)c(CN(Cc3nnnn3Cc3ccco3)C3CCCCC3)cc2c1 | 22.4µM | n | u | n | n | u
CC(C)Oc1ccc2c(=O)c3cc(C(=O)O)ccc3oc2c1 | n | n | n | n | n | n
Cc1nc2ccccc2n2c(O)c(CC(=O)O)cc12 | n | n | n | u | 12.6µM | n
CCCCCNC(=O)c1c[nH]c2ccc(S(=O)(=O)N3CCC(C)CC3)cc2c1=O | n | u | 7.9µM | n | x | n
SMILES | Tau ThT inhib | Tau fluor counter | Tau FP inhib | TRb SRC2 PPI | GoLoco inh red | TexasRed fluor
Cc1cccc(OCCNc2cc(N3CCN(C)CC3)ccc2[N+](=O)[O-])c1 | u | u | n | n | n | n
O=c1cc(-c2cc(O)c(O)c([C@@H]3O[C@H](CO)[C@@H](O)[C@H](O)[C@H]3O)c2)oc2cc(O[C@@H]3O[C@H](CO)[C@@H](O)[C@H](O)[C@H]3O)cc(O)c12 | x | x | x | n | x | n
O=C(Nc1nnc(S(=O)(=O)N2CCCCCC2)s1)c1ccccc1Cl | u | u | n | n | x | n
Cc1ccc(Cn2c(CNC(=O)c3ccccc3Br)nc3cccnc32)cc1 | n | n | n | n | x | 0.01µM[quencher]
O=c1c2ccccc2sn1-c1ccc(S(=O)(=O)N2CCCC2)cc1 | 11µM | n | u | x | 0.16µM | x
Cn1cnc2c(ncn2[C@@H]2O[C@H](CO)[C@@H](O)[C@H]2O)c1=N | n | n | n | n | n | n
COc1cccc2cc(C(=O)Nc3ccc(C)cc3)c(=O)oc12 | n | n | n | n | x | n
CCN(c1ccccc1)S(=O)(=O)c1nnc(NC(=O)C2CCCCC2)s1 | 3.5µM | n | n | n | x | n
COc1ccc(Nc2nc(NN)nc(C)c2[N+](=O)[O-])cc1 | 14µM | u | n | n | n | n
C=C(C)C(=O)OCCCCCC | x | x | x | n | n | n
Oc1ccc(Nc2nc(-c3ccc(Cl)cc3)nc3ccccc23)cc1 | 13µM | 4µM[quencher] | u | n | x | n
CCCn1c(C)nc2c(NCCCCN(C)C)nc(C)nc21 | u | n | n | n | n | n
CN1CC(=O)N(CC(=O)N2CCC(Cc3ccccc3)CC2)C1=O | n | n | n | n | n | n
COc1ccc(/C=N/Nc2snc(SC)c2C#N)cc1OC | 14µM | 11µM[quencher] | u | n | n | n
Cc1ccc(NCC(=O)N/N=C/c2cc(O)ccc2[N+](=O)[O-])cc1 | 14µM | n | n | n | n | n
CCCS(=O)(=O)N1CC(=O)N(c2cc(C)ccc2C)C(C)(C(=O)NC2CCCCCC2)C1 (stereo unspecified) | n | n | n | n | x | 25µM[quencher]
CC(=O)N[C@H](Cc1ccc(O)cc1)C(=O)O | x | x | x | x | n[14.2 µM] | x
COc1ccc(NC(=O)CSc2cc(-c3ccccc3)nc(C)n2)cc1 | n | n | n | n | x | 8.9µM[quencher]
O=c1c2nc(Br)n([C@@H]3O[C@@H]4CO[P@@](O)(=S)O[C@H]4[C@H]3O)c2nc2[nH]c(-c3ccccc3)cn12 | x | x | x | n | x | n
COC(=O)NC(CC(C)=O)c1cccs1 (stereo unspecified) | n[11.5 µM] | n[11.6 µM] | n[11.6 µM] | n[11.2 µM] | x | n[11.2 µM]
Cc1cc2cc(C(c3nnnn3Cc3ccco3)N3CCCCC3)c(=O)[nH]c2cc1C (stereo unspecified) | u | n | n | n | n | n
COc1ccc(NC(=S)NC(NC(=O)CCl)C(Cl)(Cl)Cl)c([N+](=O)[O-])c1 (stereo unspecified) | 16µM | u | n | n | n | n
CC(C)(C)OC(=O)NCCCCC1=CC2=CC(=O)C(C)(OC(=O)CCc3ccccc3)C(=O)C2=CO1 (stereo unspecified) | n | n | n | n | n | n
O=C(Cc1cccs1)NCCSc1c(-c2ccc(Cl)cc2)[nH]c2ccccc12 | n | 7.1µM[quencher] | n | n | n | n
Nc1ccc2ncccc2c1N | 25µM | u | u | n | n | n

Screening results from PubChem.
